Results taken from the supplement of paper PMC12282887.
± gives the standard deviation of the averaged measurements.

Assays:
Test in all cases: promoter activity interaction Z-score (Lux/OD deviation from empty-vector control); higher = stronger promoter induction by the compound
[1] = test system: E. coli BW25113 acrABp lux reporter
Procedure, shortened: (§1)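 Four 1:2 dilutions of each compound were tested in biological duplicates on E. coli BW25113 carrying low-copy luxCDABE promoter reporters, either wild type or deleted for one of three genes. Cultures of 40 µl LB Lennox in 384-well plates were kept at 37°C and read for OD600 and luminescence every 30 min for 12 h. Integration windows were 0–8 h for wild type and 1–9 h for deletion strains, and wells under 10% of the median growth value were discarded. The score is a Z-transformed residual of growth-normalised luminescence relative to a control fit.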

[2] = test system: E. coli BW25113 micFp lux reporter
Procedure, shortened: as §1

[3] = test system: E. coli BW25113 ompFp lux reporter
Procedure, shortened: as §1

[4] = test system: E. coli BW25113 robp lux reporter
Procedure, shortened: as §1

[5] = test system: E. coli BW25113 soxSp lux reporter
Procedure, shortened: as §1

[6] = test system: E. coli BW25113 tolCp lux reporter
Procedure, shortened: as §1

[7] = 1329.2 µg/ml, genetic background: wild type
[8] = 1329.2 µg/ml, genetic background: ΔmarA
[9] = 1329.2 µg/ml, genetic background: Δrob
[10] = 1329.2 µg/ml, genetic background: ΔsoxS
[11] = 2658.5 µg/ml, genetic background: wild type
[12] = 2658.5 µg/ml, genetic background: ΔmarA
[13] = 2658.5 µg/ml, genetic background: Δrob
[14] = 2658.5 µg/ml, genetic background: ΔsoxS
[15] = 5317 µg/ml, genetic background: wild type
[16] = 5317 µg/ml, genetic background: ΔmarA
[17] = 5317 µg/ml, genetic background: Δrob
[18] = 5317 µg/ml, genetic background: ΔsoxS
[19] = 10634 µg/ml, genetic background: wild type
[20] = 10634 µg/ml, genetic background: ΔmarA
[21] = 10634 µg/ml, genetic background: ΔsoxS

With `CCN(CC)CCOC(=O)c1ccc(N)cc1` [Procaine] the “promoter activity interaction Z-score” value [1, 7] was -0.662 ± 0.28, the “promoter activity interaction Z-score” value [1, 8] was -0.602 ± 0.28 and the “promoter activity interaction Z-score” value [1, 9] was -0.872 ± 0.16. For the same compound, the “promoter activity interaction Z-score” value [1, 10] was -0.805 ± 0.27, the “promoter activity interaction Z-score” value [1, 11] was -0.675 ± 0.27 and the “promoter activity interaction Z-score” value [1, 12] was -0.191 ± 0.011. For the same compound, the “promoter activity interaction Z-score” value [1, 13] was -0.754 ± 0.019, the “promoter activity interaction Z-score” value [1, 14] was -0.807 ± 0.058 and the “promoter activity interaction Z-score” value [1, 15] was -0.798 ± 0.5. The “promoter activity interaction Z-score” value [1, 16] was 0.353 ± 0.5, the “promoter activity interaction Z-score” value [1, 17] was -0.739 ± 0.25 and the “promoter activity interaction Z-score” value [1, 18] was -1.88 ± 0.78. The “promoter activity interaction Z-score” value [1, 19] was -0.735 ± 0.28, the “promoter activity interaction Z-score” value [1, 20] was -0.543 ± 0.93 and the “promoter activity interaction Z-score” value [1, 21] was -1.22 ± 0.13. The “promoter activity interaction Z-score” value [2, 7] was 0.885 ± 0.053, the “promoter activity interaction Z-score” value [2, 8] was 0.505 ± 0.026 and the “promoter activity interaction Z-score” value [2, 9] was 0.103 ± 0.024. The “promoter activity interaction Z-score” value [2, 10] was 1.88 ± 0.031, the “promoter activity interaction Z-score” value [2, 11] was 1.93 ± 1.1 and the “promoter activity interaction Z-score” value [2, 12] was 0.738 ± 0.027. For the same compound, the “promoter activity interaction Z-score” value [2, 13] was 0.206 ± 0.083, the “promoter activity interaction Z-score” value [2, 14] was 3.42 ± 0.14 and the “promoter activity interaction Z-score” value [2, 15] was 2.99 ± 1. The “promoter activity interaction Z-score” value [2, 16] was 0.535 ± 0.11, the “promoter activity interaction Z-score” value [2, 17] was 0.692 ± 0.16 and the “promoter activity interaction Z-score” value [2, 18] was 3.95 ± 0.25. The “promoter activity interaction Z-score” value [2, 19] was 4.96 ± 1.1, the “promoter activity interaction Z-score” value [2, 20] was 0.433 ± 0.12 and the “promoter activity interaction Z-score” value [2, 21] was 1.99 ± 0.39. For the same compound, the “promoter activity interaction Z-score” value [3, 7] was -1.52 ± 0.52, the “promoter activity interaction Z-score” value [3, 8] was -1.23 ± 0.023 and the “promoter activity interaction Z-score” value [3, 9] was -1 ± 0.25. For the same compound, the “promoter activity interaction Z-score” value [3, 10] was -1.06 ± 0.18, the “promoter activity interaction Z-score” value [3, 11] was -1.95 ± 0.51 and the “promoter activity interaction Z-score” value [3, 12] was -1.57 ± 0.11. The “promoter activity interaction Z-score” value [3, 13] was -1.23 ± 0.6, the “promoter activity interaction Z-score” value [3, 14] was -2.1 ± 0.11 and the “promoter activity interaction Z-score” value [3, 15] was -2.79 ± 0.89. For the same compound, the “promoter activity interaction Z-score” value [3, 16] was -2.57 ± 0.088, the “promoter activity interaction Z-score” value [3, 17] was -2.71 ± 0.78 and the “promoter activity interaction Z-score” value [3, 18] was -3.43 ± 0.31. For the same compound, the “promoter activity interaction Z-score” value [3, 19] was -3.06 ± 0.97, the “promoter activity interaction Z-score” value [3, 20] was -3.26 ± 0.22 and the “promoter activity interaction Z-score” value [3, 21] was -2.71 ± 0.13. The “promoter activity interaction Z-score” value [4, 7] was -0.965 ± 0.38, the “promoter activity interaction Z-score” value [4, 8] was -0.355 ± 0.47 and the “promoter activity interaction Z-score” value [4, 9] was -0.376 ± 0.3. For the same compound, the “promoter activity interaction Z-score” value [4, 10] was -0.451 ± 0.9, the “promoter activity interaction Z-score” value [4, 11] was -0.714 ± 0.31 and the “promoter activity interaction Z-score” value [4, 12] was -0.386 ± 0.2. For the same compound, the “promoter activity interaction Z-score” value [4, 13] was -0.635 ± 0.58, the “promoter activity interaction Z-score” value [4, 14] was -1.84 ± 0.3 and the “promoter activity interaction Z-score” value [4, 15] was -0.969 ± 0.17. The “promoter activity interaction Z-score” value [4, 16] was -0.0415 ± 0.013, the “promoter activity interaction Z-score” value [4, 17] was -1.1 ± 0.3 and the “promoter activity interaction Z-score” value [4, 18] was -1.99 ± 0.064. The “promoter activity interaction Z-score” value [4, 19] was -0.708 ± 0.78, the “promoter activity interaction Z-score” value [4, 20] was -0.129 ± 0.82 and the “promoter activity interaction Z-score” value [4, 21] was -0.881 ± 1.3. The “promoter activity interaction Z-score” value [5, 7] was 0.403 ± 0.099, the “promoter activity interaction Z-score” value [5, 8] was 0.609 ± 0.067 and the “promoter activity interaction Z-score” value [5, 9] was 0.838 ± 0.31. For the same compound, the “promoter activity interaction Z-score” value [5, 10] was 0.324 ± 0.23, the “promoter activity interaction Z-score” value [5, 11] was 0.281 ± 0.23 and the “promoter activity interaction Z-score” value [5, 12] was 1.06 ± 0.17. For the same compound, the “promoter activity interaction Z-score” value [5, 13] was 1.61 ± 0.96, the “promoter activity interaction Z-score” value [5, 14] was 0.224 ± 0.071 and the “promoter activity interaction Z-score” value [5, 15] was 0.719 ± 0.53. The “promoter activity interaction Z-score” value [5, 16] was 1.68 ± 0.037, the “promoter activity interaction Z-score” value [5, 17] was 1.63 ± 0.81 and the “promoter activity interaction Z-score” value [5, 18] was 0.114 ± 0.72. The “promoter activity interaction Z-score” value [5, 19] was 0.878 ± 0.58, the “promoter activity interaction Z-score” value [5, 20] was 1.37 ± 0.74 and the “promoter activity interaction Z-score” value [5, 21] was -0.539 ± 1.1. For the same compound, the “promoter activity interaction Z-score” value [6, 7] was 0.541 ± 0.79, the “promoter activity interaction Z-score” value [6, 8] was -0.042 ± 0.17 and the “promoter activity interaction Z-score” value [6, 9] was 0.413 ± 1.2. The “promoter activity interaction Z-score” value [6, 10] was -0.32 ± 1.4, the “promoter activity interaction Z-score” value [6, 11] was 0.257 ± 0.23 and the “promoter activity interaction Z-score” value [6, 12] was -0.2 ± 0.34. The “promoter activity interaction Z-score” value [6, 13] was 0.54 ± 1.8, the “promoter activity interaction Z-score” value [6, 14] was -0.137 ± 0.1 and the “promoter activity interaction Z-score” value [6, 15] was -1.14 ± 0.3. The “promoter activity interaction Z-score” value [6, 16] was -0.284 ± 0.59, the “promoter activity interaction Z-score” value [6, 17] was -0.2 ± 0.18 and the “promoter activity interaction Z-score” value [6, 18] was 0.786 ± 1. For the same compound, the “promoter activity interaction Z-score” value [6, 19] was 2.42 ± 2.2, the “promoter activity interaction Z-score” value [6, 20] was 1.73 ± 2.4 and the “promoter activity interaction Z-score” value [6, 21] was 0.696.
